Laboratory results from ChEMBL document CHEMBL3433997, “St. Jude Leishmania screening dataset” (2016).

Assays:
Assay type in all cases: functional
[1] = molecular target: Solute carrier family 2, facilitated glucose transporter member 1 (Homo sapiens) (UniProt P11166); assay: ST_JUDE_LEISH: Cytotoxicity at 2uM final concentration against transgenic Leishmania Mexicana promastigotes LmGLUT1 that are glucose transport deficient and complemented with the human glucose transporter GLUT1. Activity is measured by DNA content using SYBR green in vitro
[2] = molecular target: Hexose transporter 1 (Plasmodium falciparum) (UniProt O97467); assay: ST_JUDE_LEISH: Cytotoxicity at 2uM final concentration against transgenic Leishmania Mexicana promastigotes LmPfHT that are glucose transport deficient and complemented with the Plasmodium falciparum hexose transporter. Activity is measured by DNA content using SYBR green in vitro
[3] = molecular target: Glucose transporter (Leishmania mexicana) (UniProt O61059); assay: ST_JUDE_LEISH: Cytotoxicity at 2uM final concentration against transgenic Leishmania Mexicana promastigotes LmGT2 that are glucose transport deficient and complemented with the L. Mexicana glucose transporter 2. Activity is measured by DNA content using SYBR green in vitro

Chain of Solute carrier family 2, facilitated glucose transporter member 1 (Homo sapiens) (P11166 whole entry): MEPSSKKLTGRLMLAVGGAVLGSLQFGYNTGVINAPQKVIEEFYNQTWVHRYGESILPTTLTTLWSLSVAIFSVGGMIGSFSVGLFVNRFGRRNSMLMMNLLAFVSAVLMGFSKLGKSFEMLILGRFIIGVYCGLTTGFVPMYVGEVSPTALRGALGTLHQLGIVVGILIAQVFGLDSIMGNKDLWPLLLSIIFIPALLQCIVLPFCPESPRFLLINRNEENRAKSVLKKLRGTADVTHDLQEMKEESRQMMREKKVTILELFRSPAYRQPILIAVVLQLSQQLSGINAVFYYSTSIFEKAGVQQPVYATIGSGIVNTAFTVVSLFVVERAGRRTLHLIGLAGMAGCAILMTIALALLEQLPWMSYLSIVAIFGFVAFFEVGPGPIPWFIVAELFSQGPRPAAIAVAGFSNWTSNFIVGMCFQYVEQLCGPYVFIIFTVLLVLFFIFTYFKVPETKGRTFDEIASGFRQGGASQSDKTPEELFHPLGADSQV

O=C(Nc1ccc(N2CCCCC2)c(Cl)c1)c1ccco1
inhibition [1]: 0.11% | inhibition [2]: 0.86% | inhibition [3]: -1.58%

Cc1ccc(NC(=O)c2ccc(CN3CCCN(CCC(C)C)CC3)cc2)cc1F
inhibition [1]: 7.11% | inhibition [2]: 7.04% | inhibition [3]: 9.05%

Cc1noc(-c2ccc(O)cc2O)c1-c1ccc2c(c1)OCCCO2
inhibition [1]: 0.11% | inhibition [2]: 0.09% | inhibition [3]: 0.22%

CCOC(=O)NC1=NC(C)(C)N(OCc2ccc(Cl)c(Cl)c2)C(NC(=O)OCC)=N1
inhibition [1]: 3.54% | inhibition [2]: 2.08% | inhibition [3]: 2.54%

CCc1cc(-c2onc(C)c2-c2cc3ccccc3o2)c(O)cc1OC
inhibition [1]: 1.25% | inhibition [2]: -1.2% | inhibition [3]: -0.24%

CNS(=O)(=O)Cc1ccc(Nc2nccc(Nc3cccc4c3cnn4C(=O)Nc3ccccc3)n2)cc1
inhibition [1]: 4.38% | inhibition [2]: 3.98% | inhibition [3]: 3.72%

Cc1cccc2nc(-c3cccc(-c4cccc(NC(=O)NC5CC5c5ccccc5)c4)c3)[nH]c12 (centres undefined)
inhibition [1]: 1.8% | inhibition [2]: 2.2% | inhibition [3]: 5.21%

c1ccc(-c2cc(NCCCCCCCCNc3cc(-c4ccccc4)nc4ccccc34)c3ccccc3n2)cc1
inhibition [1]: 105% | inhibition [2]: 104% | inhibition [3]: 83.4%

COc1ccc(-c2nonc2NC(=O)c2cccc(Cl)c2)cc1OC
inhibition [1]: 4.3% | inhibition [2]: 1.03% | inhibition [3]: 1.34%

Cc1cccc2nc(-c3ccc(-c4ccc(CNCc5cnn(-c6ccccc6)n5)cc4)cc3)[nH]c12
inhibition [1]: 1.08% | inhibition [2]: 1.39% | inhibition [3]: 1.19%

N#Cc1ccc(C(=O)Nc2cc(-c3cccc(O)c3)cc3[nH]ncc23)cc1
inhibition [1]: 2.57% | inhibition [2]: 2.33% | inhibition [3]: 0.89%

O=C(NCc1ccccc1)OC1CNCCC1c1ccc(C(O)Cc2ccccc2)cc1 (centres undefined)
inhibition [1]: 1.68% | inhibition [2]: 1.62% | inhibition [3]: 2.32%

COc1ccc(NC(=O)c2ccc(C=Cc3ccc(C(F)(F)F)cc3)cc2)cc1N1CCN(C)CC1
inhibition [1]: 0.43% | inhibition [2]: 0.25% | inhibition [3]: -0.41%

COc1ccc(Cl)cc1S(=O)(=O)Nc1cccc(CCN2CCC(N3CCCCC3)CC2)c1
inhibition [1]: 2.48% | inhibition [2]: 4.55% | inhibition [3]: 0.15%

Cc1nc(-c2cccc(Nc3nccc(NCC(O)c4cccc(F)c4)n3)c2)cs1 (centres undefined)
inhibition [1]: -0.89% | inhibition [2]: -0.36% | inhibition [3]: -3.57%

O=S(=O)(NCCN1CCCC1)c1ccc(-c2cccc(CNCc3ccc(F)cc3)c2)s1
inhibition [1]: 6.73% | inhibition [2]: 2.44% | inhibition [3]: -1.98%

FC(F)(F)c1ccc2[nH]c(-c3ccc(-c4ccc(CNCc5cnn(-c6ccccc6)n5)cc4)cc3)nc2c1
inhibition [1]: 2.68% | inhibition [2]: 0.52% | inhibition [3]: 0.17%

CCCc1c(C(=O)OCC)c2cc(O)ccc2n1-c1ccc(OC)cc1
inhibition [1]: 5.29% | inhibition [2]: 6.77% | inhibition [3]: 4.32%

c1ccc(Oc2ccc(Nc3ccnc(Nc4cccc(CNCCCN5CCOCC5)c4)n3)cc2)cc1
inhibition [1]: -3.58% | inhibition [2]: -2.31% | inhibition [3]: -1.79%

COc1ccc(NC(=O)/C=C/c2ccccc2Cl)cc1OCCN1CCC(NCc2cccnc2)CC1
inhibition [1]: 3.65% | inhibition [2]: 2.5% | inhibition [3]: 1.91%

CC(C)c1ncc(-c2ccncc2)c(C2CCC(CNC(=O)c3ccncc3)CC2)n1 (centres undefined)
inhibition [1]: 3.67% | inhibition [2]: -0.19% | inhibition [3]: 1.87%

Clc1ccc(/N=C(/NCCCCCCCN/C(=N\c2ccc(Cl)cc2)Nc2ccc(Cl)cc2)Nc2ccc(Cl)cc2)cc1
inhibition [1]: 0.4% | inhibition [2]: 1.89% | inhibition [3]: -1.85%

COc1c(C2=CCN(CCCCNC(=O)c3ccc(-c4ccc(C#N)cc4)cc3)CC2)c(C)cc2c1C(C)(C)CCC2(C)C
inhibition [1]: 2.63% | inhibition [2]: 2.18% | inhibition [3]: 0.96%

COc1ccc(NC(=O)CCNc2cc(C)nc(NCc3ccccc3C)n2)cc1
inhibition [1]: 5.23% | inhibition [2]: 5.4% | inhibition [3]: 3.93%

CCCN(CCC)C(=O)c1cc(-c2cccc(C)c2)nc2ccccc12
inhibition [1]: 2.62% | inhibition [2]: 0.69% | inhibition [3]: -1.61%

COc1ccc(Nc2nc(C)cc(NCc3ccc(-c4c(C)noc4C)cc3)n2)cc1
inhibition [1]: 17.4% | inhibition [2]: 13.9% | inhibition [3]: 2.01%

c1ccc(-c2ccc(-c3csc(Nc4ccncc4)n3)cc2)cc1
inhibition [1]: 0.44% | inhibition [2]: 1.9% | inhibition [3]: 1.13%

COc1ccc2ccccc2c1C=NN=c1cc(C)[nH]c2c(C)cccc12
inhibition [1]: 1.52% | inhibition [2]: 1.8% | inhibition [3]: 3.6%

CC(C)(C)CCN1CCC(CNC(=O)c2cc(-c3cccc(Cl)c3)cs2)C1 (centres undefined)
inhibition [1]: 0.6% | inhibition [2]: -0.8% | inhibition [3]: -1.21%

CC(C)COc1ccc(Cl)cc1Cc1ccc(-c2nc3cc(CCN4CCCC4)ccc3[nH]2)o1
inhibition [1]: 0.75% | inhibition [2]: 3.33% | inhibition [3]: 2.08%

Fc1ccc2nc(Nc3nc(-c4ccccn4)cs3)sc2c1
inhibition [1]: 20.7% | inhibition [2]: 10.8% | inhibition [3]: 0.2%

c1ccc(CCNc2nc(NCC(c3ccccc3)c3ccccc3)c3nc[nH]c3n2)cc1
inhibition [1]: 4.2% | inhibition [2]: 3.7% | inhibition [3]: 1.17%

COc1ccc(C(=O)NCC(C)(C)c2nc(-c3ccc(Cl)c(O)c3)c(-c3ccncc3)[nH]2)cc1OCCN(C(C)C)C(C)C
inhibition [1]: -1.11% | inhibition [2]: -0.86% | inhibition [3]: -1.98%

CC1CN(c2cc(=O)n(Cc3cccc(NC(=O)Nc4ccc(-c5ccccc5)cc4)c3)cn2)CC(C)N1 (centres undefined)
inhibition [1]: 1.17% | inhibition [2]: 2.06% | inhibition [3]: -1.85%

N=C(N)Nc1nc(-c2cccc(NC(=O)NCCc3c[nH]c4ccc(OCc5ccccc5)cc34)c2)cs1
inhibition [1]: 0.6% | inhibition [2]: 1.4% | inhibition [3]: 0.56%

CS(=O)(=O)N1CC2(CCN(CCC(NC(=O)/C=C/c3ccccc3)c3ccc(Cl)c(Cl)c3)CC2)c2ccccc21 (centres undefined)
inhibition [1]: 2.11% | inhibition [2]: 0.3% | inhibition [3]: 1.25%

CC(C)(C)c1ccc(N2C(N)=NC(N)=NC2(C)C)cc1
inhibition [1]: -0.57% | inhibition [2]: 0.01% | inhibition [3]: 1.34%

O=C(NC1CCN(CC2(c3ccccc3F)CCCC2)CC1)c1cc[nH]n1
inhibition [1]: 4.33% | inhibition [2]: 1.54% | inhibition [3]: 1.89%
